Results reported in PubChem BioAssay (NCI).
About 83,000 compounds went through this panel and 20% of them were active in at least one assay; those are over-represented in the sample as a whole.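 Testing used 96-well plates and a 48-hour single-concentration exposure. Example: -40 means 40% of the starting cells died.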 Unmarked numbers belong to inactive results. Calls of active or inactive are those of the source. Rule for the calls: active = growth percent below 10; inactive = the rest.

Tested on: MDA-MB-468 breast
Assay: NCI-60 one-dose screen, 48 h (100 = growth as untreated, 0 = no growth, -100 = all killed)
Details: 10 µM unless noted

| SMILES | growth |
| --- | --- |
| CC1(C)CC[C@]2(C(=O)NCCNCCN)CC[C@]3(C)C(=CC[C@@H]4[C@@]5(C)CCC(=O)C(C)(C)[C@@H]5CC[C@]43C)[C@@H]2C1 | -67% (active) |
| COc1ccc(-c2nc3sccn3c2/C=C/C(=O)c2c[nH]c3ccccc23)cc1 | 62.6% |
| COc1cccc(-c2nc3sccn3c2-c2ccnc(NCCCNS(=O)(=O)c3ccc(C(F)(F)F)cc3)c2)c1 | 42.5% |
| CCCCc1ccc(NS(=O)(=O)c2cc3c4c(c2)CCN4C(=O)CC3)cc1 | -25.9% (active) |
| CC(=O)N1Cc2ccccc2C(C)Cc2cc(Cl)ccc21 (stereo not given) | 113% |
| CC(=O)C1=C(O)C=C2Oc3c(C(=O)/C=C/c4cc(C(F)(F)F)cc(C(F)(F)F)c4)c(O)c(C)c(O)c3[C@]2(C)C1=O | -69.3% (active) |
| COc1cnc2c(c1)C(=O)c1c-2n(CCCNC(C)C)c(=O)c2cc(Cl)ccc12 | 17.7% |
| COc1cnc2c(c1)C(=O)c1c-2n(CCCNCC2CC2)c(=O)c2cc(F)ccc12 | -38.4% (active) |
| COC(=O)[C@]12CC[C@@H](C)[C@H](C)[C@@H]1C1=CC[C@@H]3[C@@]4(C)C(C=O)=C[C@@](C)(CO)C4=CC[C@@]3(C)[C@]1(C)CC2 | 20% |
| CNC(=O)Nc1ccc(-c2nc(N3CCOCC3)nc3c2cnn3C2CCOCC2)cc1 | -34.4% (active) |
